# Measurements reported in PubChem BioAssay AID602393 (Broad Institute, 2012).
# The whole screen tested about 350,000 compounds, of which about 7,000 (2%) were called active. The full list was thinned out, with actives kept by preference. Unmarked numbers belong to inactive results. Rule as the data show it: active = activation above about 40%; inconclusive = no clear call, values can overlap the other calls; inactive = below that.
# Experiment: raisers of Bmi1 knock-in reporter signal – mouse ES cells, Bmi1 luciferase knock-in, single point, esBAF inhibitor project, primary screen (AID 602393);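 also: 0% = median of the plate's neutral control wells and 100% = double that signal; a rise in the Bmi1 reporter signal indicates esBAF inhibition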
# Details: 24 h, at 12.5 µM, hits give high values, 100% = twice the neutral-well signal
row,SMILES,reporter increase
1,O=C(C[C@@H]1C[C@@H]2c3cc(NS(=O)(=O)c4ccc(F)cc4)ccc3O[C@@H]2[C@@H](CO)O1)NCc1ccncc1,-5.57%
2,Cc1nc2ccc(C(=O)N/N=C/c3ccc(O)cc3)cc2[nH]1,-6.33%
3,CCCN(C)C[C@H]1OCCCC[C@@H](C)Oc2ccc(NC(=O)CCC(F)(F)F)cc2C(=O)N([C@H](C)CO)C[C@H]1C,3.13%
4,Cc1ccc(NC(=O)C(=O)NCc2ccco2)c(C)c1,47.2% (active)
5,COc1cc2ccccc2cc1C(=O)Nc1ccncc1,60% (active)
6,CCOC(=O)c1ccc(-c2ccc(C(=O)Nc3cccnc3)o2)cc1,58.2% (active)
7,C[C@@H]1CN([C@H](C)CO)C(=O)c2cc(-c3cccc(F)c3)cnc2O[C@@H]1CN(C)C,-2.09%
8,COc1ccc(C2CC(=O)NC(=O)C2)cc1,-4.89%
9,O=C(C[C@@H]1C[C@@H]2c3cc(NS(=O)(=O)c4ccc(F)cc4)ccc3O[C@@H]2[C@H](CO)O1)N1CCCCC1,-3.2%
10,CCCC(=O)Nc1ccc2c(c1)C(=O)N(C)[C@H]1CC[C@@H](CC(=O)NCc3cccc(F)c3)O[C@H]1CO2,11.9%
11,COc1ccc(CNC(=O)C[C@H]2CC[C@@H]3[C@H](COc4ccc(NC(=O)C5CC5)cc4C(=O)N3C)O2)cc1,-1.53%
12,COCCNC(=O)[C@@H]1[C@@H](CO)[C@@H]2Cn3c(ccc(-c4ccccc4F)c3=O)[C@@H]2N1C(=O)C1CC1,2.48%
13,COc1ccc(C2=NN(C(C)=O)C(c3ccccc3)C2)cc1 (stereo not given),53.9% (active)
14,COC(=O)c1sc(NC(=O)c2csc3c2CCCC3)nc1C,52.4% (active)
15,CC(C)NC(=O)N(C)C[C@H]1OCCCC[C@H](C)Oc2ccc(NC(=O)Nc3ccc4c(c3)OCO4)cc2C(=O)N([C@H](C)CO)C[C@@H]1C,4.2%
16,CCCC(=O)Nc1ccc2c(c1)C(=O)N(C)C[C@H](OC)[C@H](C)CN(CCc1ccccc1)[C@H](C)CO2,-0.112%
17,CC=Cc1ccc2n(c1=O)C[C@@H]1[C@@H](CO)[C@H](C(=O)NCc3cccc(OC)c3)N[C@H]21 (mixture of isomers),0.983%
18,CCCCSc1nnc(-c2ccc(C)cc2)o1,17.9%
19,CCCOc1cccc(C(=O)Nc2nnn(CCC)n2)c1,52.7% (active)
20,CC(=O)Nc1cccc(OCC(=O)/C=C2\N(C)c3ccccc3C2(C)C)c1,-12.2%

row,SMILES,reporter increase
1,Cc1ccc(C(=O)Nc2ncccc2C)cc1S(=O)(=O)N1CCOCC1,3.68%
2,Cc1ccc(S(=O)(=O)N(C)C[C@@H]2Oc3c(NS(C)(=O)=O)cccc3C(=O)N([C@@H](C)CO)C[C@H]2C)cc1,-2.2%
3,CN1CCN(C(=O)C[C@@H]2C[C@H]3c4cc(NC(=O)NC5CCCC5)ccc4O[C@H]3[C@H](CO)O2)CC1,0.154%
4,CCOC(=O)Cc1csc(NC(NC(=O)OCC)(C(F)(F)F)C(F)(F)F)n1,-0.744%
5,Cc1nn(Cc2ccc(Cl)c(Cl)c2)c(C)c1NC(=O)c1cc(C2CC2)on1,7.59%
6,O=C(/C(=C/c1cccc(Cl)c1)c1nc2ccccc2[nH]1)c1ccccc1,98.1% (active)
7,Cc1noc(C)c1NC(=O)N(C)C[C@@H]1Oc2ccc(NS(C)(=O)=O)cc2C(=O)N([C@H](C)CO)C[C@@H]1C,-2.07%
8,Nc1c(C(=O)Nc2ccc3c(c2)OCCO3)nnn1Cc1ccccc1,62.1% (active)
9,C=CCSc1nnc(N2C(=O)C(O)=C(C(=O)c3ccco3)C2c2ccc(F)cc2)s1 (stereo not given),10.6%
10,COCCCNC(=O)c1cccc2c(-c3ccc(O)c(OC)c3)coc12,12.3%
11,Cc1noc(C)c1CCC(=O)O,-5.69%
12,O=[N+]([O-])c1cc2ccccc2nc1-c1ccccc1,-3.44%
13,COc1ccccc1-c1cnc2c(c1)C(=O)N([C@H](C)CO)C[C@H](C)[C@H](CN(C)Cc1cccnc1)O2,-8.49%
14,O=S(=O)(NCCOc1cccc2cccnc12)c1ccc(F)cc1,11.1%
15,O=C(OCC(=O)N1CCCCCC1)c1cccc(Cl)c1Cl,46.9% (active)
16,CCOC(=O)c1c(C)[nH]c(C(=O)OCC(=O)c2ccc(OC)cc2OC)c1C,6.18%
17,C(=N/N1CCN(c2ccccc2)CC1)/c1cccs1,45.3% (active)
18,Cc1noc(C)c1S(=O)(=O)Nc1ccc2c(c1)C(=O)N([C@H](C)CO)C[C@H](C)[C@H](CN(C)S(=O)(=O)c1cn(C)cn1)OCCCC[C@@H](C)O2,-2.07%
19,CC1(C)CC(CC(=O)O)C(=O)O1 (stereo not given),3.84%
20,O=C(C[C@@H]1C=C[C@@H](NC(=O)c2ccc3c(c2)OCO3)[C@H](CO)O1)NC1Cc2ccccc2C1,4.12%
